This is an account of results in PubChem BioAssay.

Assay [1] is described as follows: resazurin metabolic signal in HepG2 cells – cell-based, resazurin fluorescence, 24 h, PK04 Diversity Set, profiling panel (AID 1172). Note: test concentration not given here. Conditions: HepG2 viability, higher = more signal. A general note: Alamar Blue is a resazurin reagent that responds to reducing activity.
Assay [2] in a line: budding yeast growth changes without added modifier – OD600, strain BY4716, 24 h, basal condition, primary screen (AID 1173). Conditions: S. cerevisiae BY4716 growth, OD600, 24 h; higher = more signal, called active from +8 up or from −8 down.
Assay [3] in a line: viability profiling in MM1S myeloma cells – cell-based, resazurin fluorescence, basal, 24 h, PK04 Diversity Set, profiling panel (AID 1174). Note: test concentration not given here. Conditions: higher = more signal, called active from +8 up or from −8 down.
Assay [4] has as its target Dihydroorotate dehydrogenase (quinone), mitochondrial (Plasmodium falciparum (isolate 3D7)) (UniProt Q08210). Kind of assay: inhibition of P. falciparum DHODH – biochemical, C-terminal His tag, absorbance 600 nm, primary screen (AID 1175).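 Note: recombinant parasite enzyme with a five histidine tag at its C terminus; test concentration not given here.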 Conditions: PfDHODH enzyme, DCIP absorbance 600 nm; higher = more signal, called active from +8 up or from −8 down.
Assay [5] in a line: inhibition of PAO1 biofilm formation – strain PAO1, LB-PBS medium, absorbance 600 nm, primary screen (AID 1176). Note: test concentration not given here. Conditions: P. aeruginosa PAO1 growth/biofilm, A600, 12 h; higher = more signal.
The nature of assay [6]: growth modulation of vineyard yeast isolate – strain RM11-1a, OD600, basal, 24 h, primary screen (AID 1177).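 Note: cultures grown under basal conditions with no added stressor; test concentration not given here.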 Conditions: S. cerevisiae RM11-1a growth, OD600, 24 h; higher = more signal, called active from +8 up or from −8 down.
The nature of assay [7]: growth of efflux-deficient E. coli DRC39 – strain DRC39, OD650, 24 h, E. coli filamentation inducers, primary screen (AID 1178).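 Note: growth measured as culture turbidity by optical density at 650 nm; test concentration not given here.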 Conditions: E. coli DRC39 acrAB, higher = more signal, called active from +8 up or from −8 down.
A short description of assay [8]: growth of efflux-deficient E. coli DRC39 – strain DRC39, OD650, 48 h, E. coli filamentation inducers, primary screen (AID 1179).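 Note: screen aims at cell division blockers that make cells filament.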 Conditions: E. coli DRC39 delta-acrAB growth, higher = more signal, called active from +8 up or from −8 down.
A short description of assay [9]: viability profiling in RPMI8226 myeloma cells – cell-based, resazurin fluorescence, basal, 24 h, PK04 Diversity Set, profiling panel (AID 1180).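 Note: RPMI8826 multiple myeloma cell line at 5000 cells per well; test concentration not given here.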 Conditions: higher = more signal.
The target of assay [10] is E3 ubiquitin-protein ligase XIAP (Homo sapiens) (UniProt P98170). Kind of assay: small molecules binding XIAP protein – biophysical, small-molecule microarray, fluorescence 635 nm, primary screen (AID 1181).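 Note: score merges 667 nm emission and signal to noise over triplicate slides.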 Conditions: higher = more signal.

Molecules are shown by their SMILES. Calls of active or inactive are those of the source. Unless noted, the rule behind the calls is not given here.

Chain of Dihydroorotate dehydrogenase (quinone), mitochondrial (Plasmodium falciparum (isolate 3D7)) (Q08210 whole entry, looked up): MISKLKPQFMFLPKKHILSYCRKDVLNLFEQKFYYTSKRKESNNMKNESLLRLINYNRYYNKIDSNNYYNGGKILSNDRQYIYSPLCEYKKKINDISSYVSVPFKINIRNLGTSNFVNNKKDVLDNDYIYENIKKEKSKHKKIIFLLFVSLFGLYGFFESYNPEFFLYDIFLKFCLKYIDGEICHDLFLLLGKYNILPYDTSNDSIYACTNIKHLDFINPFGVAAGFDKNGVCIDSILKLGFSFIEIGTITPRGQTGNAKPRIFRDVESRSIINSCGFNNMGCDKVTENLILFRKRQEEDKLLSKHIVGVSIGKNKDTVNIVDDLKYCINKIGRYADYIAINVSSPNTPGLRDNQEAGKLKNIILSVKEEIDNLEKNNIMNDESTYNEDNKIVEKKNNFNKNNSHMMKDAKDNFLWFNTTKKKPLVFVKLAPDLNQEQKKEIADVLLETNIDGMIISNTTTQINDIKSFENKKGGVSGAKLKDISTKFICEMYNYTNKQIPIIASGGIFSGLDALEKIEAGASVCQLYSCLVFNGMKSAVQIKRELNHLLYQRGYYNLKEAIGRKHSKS
Chain of E3 ubiquitin-protein ligase XIAP (Homo sapiens) (P98170 whole entry, looked up): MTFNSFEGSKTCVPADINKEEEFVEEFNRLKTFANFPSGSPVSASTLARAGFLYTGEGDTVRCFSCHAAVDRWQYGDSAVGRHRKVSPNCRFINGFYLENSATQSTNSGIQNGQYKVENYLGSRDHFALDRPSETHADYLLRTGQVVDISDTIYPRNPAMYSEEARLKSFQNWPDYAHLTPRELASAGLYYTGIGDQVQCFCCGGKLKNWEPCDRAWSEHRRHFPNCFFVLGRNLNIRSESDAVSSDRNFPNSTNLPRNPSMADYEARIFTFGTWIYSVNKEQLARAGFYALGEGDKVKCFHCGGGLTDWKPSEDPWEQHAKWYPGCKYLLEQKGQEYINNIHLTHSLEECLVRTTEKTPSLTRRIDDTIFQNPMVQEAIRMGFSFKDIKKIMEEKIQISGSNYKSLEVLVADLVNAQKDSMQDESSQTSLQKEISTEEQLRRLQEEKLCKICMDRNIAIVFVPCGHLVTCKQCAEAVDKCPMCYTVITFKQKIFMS

`CC(C)N1CC=CC23O[C@@H]4C=CCCOC(=O)C4[C@H]2C(=O)N(CCCCCCO)[C@@H]3C1=O` (stereo not given in full): the z-score was 0.973 in assay [1]; 0.948 (inactive) in [2]; 0.98 (inactive) in assay [3]; 0.109 (inactive) in assay [5]; 0.638 (inactive) in [6]; 0.66 (inactive) in [7]. Moreover, the z-score is 0.541 (inactive) in assay [8] and 0.937 in [9]. The composite z-score in assay [4] is -0.0439 (inactive); in [10], 0.694.
In the case of `O=C1[C@H]2[C@H]3[C@H](O)[C@H](O)CC(=NO[C@@H]4O[C@H](CO)[C@@H](O)[C@H](O)[C@H]4O)[C@@H]3CC[C@H]2C(=O)N1Cc1ccc2c(c1)OCO2`, the z-score in assay [1] was -0.191; in assay [2] it was -0.387 (inactive); in assay [3], 0.0622 (inactive); in assay [5], -0.389 (inactive); in assay [6] it was -0.558 (inactive); in [7], -0.494 (inactive). Besides, the z-score was -0.136 (inactive) in [8] and 0.36 in assay [9]. Also, the composite z-score in assay [4] was 0.0922 (inactive); in [10], -0.0552.
Turning to `N#Cc1ccc(NN2C(C(O)c3cc(C(F)(F)F)cc(C(F)(F)F)c3)C=CC3C(=O)N(c4ccccc4)C(=O)C32)cc1` (stereo not given), the z-score is -1.75 in assay [1]; -0.102 (inactive) in assay [2]; -0.758 (inactive) in [3]; 1.14 (inactive) in assay [5]; -0.0165 (inactive) in [6]; -1.55 (inactive) in assay [7]. For the same compound, the figures for the z-score in assay [8] and in assay [9] were -0.56 (inactive) and -0.409, respectively. Moreover, the values for the composite z-score in [4] and in [10] were 0.678 (inactive) and 0.0239, respectively.
Take `C[C@@H]1C=CCC(=O)OC[C@H](C)C(=O)N[C@@H](C)C(=O)OC1`: the z-score was 0.29 in [1]; 0.128 (inactive) in [2]; 0.617 (inactive) in assay [3]; -0.537 (inactive) in assay [5]; 0.317 (inactive) in assay [6]; 0.6 (inactive) in assay [7]. For the same compound, the z-score was 0.879 (inactive) in assay [8] and 0.361 in assay [9]. Further, the results for the composite z-score in assay [4] and in assay [10] were 0.474 (inactive) and -0.113, respectively.
As to `COC(=O)[C@H](C)NC(=O)CCC1CC(OC(=O)NCc2ccc3c(c2)OCO3)CC2(CCCC(COC(=O)NCCOc3ccccc3)O2)O1` (stereo not given in full), the z-score in assay [1] was 0.658; in assay [2] it was -0.565 (inactive); in assay [3] it was -0.951 (inactive); in [5], 0.875 (inactive); in [6], -1.31 (inactive); in assay [7], -0.388 (inactive). Besides, the z-score in assay [8] was -0.915 (inactive); in [9] it was 0.891. In addition, the values for the composite z-score in [4] and in assay [10] were -1.61 (inactive) and -0.105, respectively.
For the compound `COCCOC(=O)N1C(=O)[C@@]2(c3cc(C#CCNC(N)=O)ccc31)[C@H](c1ccc(O)cc1)N1[C@H](c3ccccc3)[C@H](c3ccccc3)OC(=O)[C@H]1[C@@H]2C(=O)N1CCCCCCC1`, the z-score is -0.0455 in assay [1]; 1.01 (inactive) in assay [2]; -0.172 (inactive) in assay [3]; 0.553 (inactive) in assay [5]; 0.517 (inactive) in assay [6]; 0.474 (inactive) in assay [7]. For the same compound, the z-score in [8] is -0.188 (inactive); in assay [9] it was -0.336. The results for the composite z-score in [4] and in assay [10] were 0.0489 (inactive) and -0.212, respectively.
`COC(=O)[C@H]1COC(c2ccc(OCCCO)cc2)=N1`: the z-score in assay [1] is -0.652; in [2], -0.928 (inactive); in assay [3], 0.107 (inactive); in assay [5], 0.149 (inactive); in [6], -0.286 (inactive); in assay [7], 0.057 (inactive). Moreover, the z-score in assay [8] was -0.645 (inactive); in assay [9], 0.492. Besides, the results for the composite z-score in assay [4] and in [10] were 0.335 (inactive) and -0.103, respectively.
For `CCc1cccc(NC(=O)O[C@H]2[C@H](OC(=O)Nc3ccc4c(c3)OCO4)[C@@H](OC(=O)Nc3ccc4c(c3)OCO4)[C@@H](OC)O[C@@H]2CO)c1`, the z-score is 1 in assay [1]; 1.04 (inactive) in [2]; -0.517 (inactive) in assay [3]; 0.745 (inactive) in assay [5]; 1.88 (inactive) in [6]; 1.57 (inactive) in assay [7]. Also, the z-score is 0.494 (inactive) in assay [8] and -0.36 in assay [9]. For the same compound, the composite z-score was -0.0004 (inactive) in [4] and -0.173 in assay [10].
As to `C=C(/C(=C/C[C@@H](OC(=O)c1ccncc1)c1ccc(OCCO)cc1)c1cnc2ccccc2c1)C(C)C`, the z-score in [1] was 0.384; in [2], -18.5 (active); in assay [3], -0.684 (inactive); in assay [5], -0.235 (inactive); in assay [6], -22.1 (active); in assay [7], 0.872 (inactive). In addition, the values for the z-score in assay [8] and in assay [9] were 0.432 (inactive) and 0.206, respectively. Moreover, the composite z-score in assay [4] is -10.5 (active); in [10], -0.0373.
Regarding `CC(C)CON=C1[C@H]2CCn3c(=O)n(-c4ccccc4)c(=O)n3[C@H]2[C@H](O)[C@@H]2O[C@H]12`, the z-score in [1] was -0.771; in assay [2], -0.813 (inactive); in assay [3] it was -1.21 (inactive); in assay [5], -0.225 (inactive); in assay [6] it was 0.0254 (inactive); in assay [7] it was 0.276 (inactive). Also, the z-score in [8] was 0.596 (inactive); in assay [9], -0.822. The composite z-score in assay [4] is -0.422 (inactive); in assay [10], -0.032.
As for `C=C(COC)/C(=C/C[C@H](OC(=O)c1ccncc1)c1ccc(CO)o1)c1cc(C(=O)OC)ccc1OC`, the z-score in [1] was -0.0086; in [2], -0.154 (inactive); in assay [3], -0.486 (inactive); in assay [5], 1.11 (inactive); in assay [6], -0.328 (inactive); in [7], -0.268 (inactive). Further, the values for the z-score in assay [8] and in assay [9] were 0.0389 (inactive) and 0.343, respectively. Besides, the results for the composite z-score in assay [4] and in assay [10] were -1.02 (inactive) and -0.168, respectively.
As for `CC(CCC(=O)OC[C@H]1O[C@H](C#Cc2ccccc2)C=C[C@@H]1Oc1ccc(C)cc1)=NO[C@@H](C)c1cn([C@H](CO)Cc2ccccc2)nn1`, the z-score was 0.0474 in [1]; 0.542 (inactive) in assay [2]; 0.925 (inactive) in assay [3]; -0.786 (inactive) in [5]; -0.0398 (inactive) in assay [6]; -0.26 (inactive) in assay [7]. The z-score in [8] was -1.24 (inactive); in [9] it was 0.911. For the same compound, the composite z-score in assay [4] was -2.15 (inactive); in [10], -0.338.
Take `COCCOC(=O)N1C(=O)[C@@]2(c3ccccc31)[C@H](C(N)=O)[C@H]1C(=O)O[C@H](c3ccccc3)[C@H](c3ccccc3)N1[C@@H]2c1ccccc1OCCO`: the z-score is -1.23 in assay [1]; 0.225 (inactive) in assay [2]; -2.56 (inactive) in assay [3]; 0.517 (inactive) in [5]; 1.63 (inactive) in assay [6]; 0.201 (inactive) in assay [7]. Also, the z-score in assay [8] is -0.158 (inactive); in assay [9], -4.25. In addition, the composite z-score in assay [4] is 0.692 (inactive); in [10] it was 0.209.
